{"source": "the supplement of paper PMC8728848", "binders": {"B1": {"name": "CcfD (Bacteroides fragilis), Q5L9G4 (protein)", "chain": "MKKQNSIYTLLIALLCFVSSCDYLGVSDQLAGGLQNTEQVFDNVSYTKRWYANVFAGIPDYSGINSVNVGAFKNPWTGMCDELVVGYGNSSKYNNSDRNAANMGFHRYGDCYKYIRQANIFLQKAHPIMTTGTQGDQLLEDELTQMKANVRFMRAFYHYLLFEQYGPIILVKDKIYNATEDQDVPRNTVDEVIEYIDSELTAVASELTQEPIFEDKDYRAWPTKGVALAVRAKLWLYAASPLLNGGYREALSVTNPDGTRLFPDYDAGKWEKALAACKDFIDYAEAGRYELYKEYKDDNGAVIDPDKSVYNLFQKYTHEIIWATANNDWGGMNGDAFDRRIAPRCEKNGLGSTGVTQELVDAFYMKDGFPVSATAYLPQSTLYQEEGYGTYKDQNDNFSKKYTNVTVSNRYLNREPRFYNTVFFNGRQWPVSCNQVLFYNGGNSGVQEGQATLTGYMLFKRFNRSVSLTNPGVASQFRPSIIFRLADFYLMYAEAANEVNPNDARVLKYLNLVRERAGLPDIETLNPAIRGNQELQRAAIQRERQIELATEGQRYFDVRRWMIADKNGEGRQNGYVHGMNVRGESNDKEDFNRIVEASQIVFNRKMYLYPMPDSEMRKTKNLVQNPGW"}}, "test_in_all_cases": "glycan array binding signal (z-score within array); higher = stronger binding", "details_in_all_cases": "glycan notation: IUPAC condensed, linker removed", "key": {"[1]": {"target": "Gal6S(b1-3)GlcNAc", "how_it_was_run": "(§1)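 From the Consortium for Functional Glycomics database, 3228 arrays were curated, keeping only those whose protein sequence was available. Binding is given as a within-array Z-score averaged across arrays sharing a protein sequence and across linkers. Negative Z-scores can be read as non-binding.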"}, "[2]": {"target": "GalNAc(b1-3)Gal(a1-6)Gal(b1-4)Glc", "how_it_was_run": "as §1"}, "[3]": {"target": "Glc(b1-4)Glc", "how_it_was_run": "as §1"}, "[4]": {"target": "GlcNAc(b1-2)[GlcNAc(b1-4)]Man(a1-3)[GlcNAc(b1-4)][GlcNAc(b1-2)[GlcNAc(b1-6)]Man(a1-6)]Man(b1-4)GlcNAc(b1-4)GlcNAc", "how_it_was_run": "as §1"}, "[5]": {"target": "GlcNAc(b1-3)Gal(b1-4)GlcNAc(b1-3)Gal(b1-4)GlcNAc(b1-3)Gal(b1-4)GlcNAc(b1-3)Gal(b1-4)GlcNAc(b1-2)[GlcNAc(b1-3)Gal(b1-4)GlcNAc(b1-3)Gal(b1-4)GlcNAc(b1-3)Gal(b1-4)GlcNAc(b1-3)Gal(b1-4)GlcNAc(b1-6)]Man(a1-6)[GlcNAc(b1-3)Gal(b1-4)GlcNAc(b1-3)Gal(b1-4)GlcNAc(b1-3)Gal(b1-4)GlcNAc(b1-3)Gal(b1-4)GlcNAc(b1-2)Man(a1-3)]Man(b1-4)GlcNAc(b1-4)[Fuc(a1-6)]GlcNAc", "how_it_was_run": "as §1"}, "[6]": {"target": "GlcNAc(b1-3)Gal(b1-4)GlcNAc(b1-6)[GlcNAc(b1-3)]Gal(b1-4)GlcNAc", "how_it_was_run": "as §1"}, "[7]": {"target": "GlcNAc(b1-3)[GlcNAc(b1-4)][GlcNAc(b1-6)]GlcNAc", "how_it_was_run": "as §1"}, "[8]": {"target": "GlcNAc6S(b1-3)Gal(b1-4)GlcNAc", "how_it_was_run": "as §1"}, "[9]": {"target": "Man(a1-2)Man(a1-3)[Man(a1-2)Man(a1-6)]Man(a1-6)[Man(a1-2)Man(a1-2)Man(a1-3)]Man", "how_it_was_run": "as §1"}, "[10]": {"target": "Neu5Ac(a2-3)Gal(b1-3)GlcNAc(b1-6)GalNAc", "how_it_was_run": "as §1"}, "[11]": {"target": "Neu5Ac(a2-3)Gal(b1-3)[Fuc(a1-4)]GlcNAc(b1-3)Gal(b1-3)[Fuc(a1-4)]GlcNAc", "how_it_was_run": "as §1"}, "[12]": {"target": "Neu5Ac(a2-3)Gal(b1-3)[GlcNAc(b1-6)]GalNAc", "how_it_was_run": "as §1"}, "[13]": {"target": "Neu5Ac(a2-3)Gal(b1-4)GlcNAc(b1-2)Man", "how_it_was_run": "as §1"}, "[14]": {"target": "Neu5Ac(a2-3)Gal(b1-4)[Fuc(a1-3)]GlcNAc(b1-3)Gal", "how_it_was_run": "as §1"}, "[15]": {"target": "Neu5Ac(a2-3)[GalNAc(b1-4)]Gal(b1-4)GlcNAc(b1-3)GalNAc", "how_it_was_run": "as §1"}, "[16]": {"target": "Neu5Ac(a2-6)Gal(b1-4)GlcNAc(b1-2)Man", "how_it_was_run": "as §1"}, "[17]": {"target": "Neu5Ac(a2-6)Gal(b1-4)GlcNAc(b1-2)Man(a1-3)[Neu5Ac(a2-6)Gal(b1-4)GlcNAc(b1-2)Man(a1-6)]Man(b1-4)GlcNAc(b1-4)GlcNAc", "how_it_was_run": "as §1"}, "[18]": {"target": "Neu5Ac(a2-6)Gal(b1-4)GlcNAc(b1-2)Man(a1-6)[GlcNAc(b1-2)Man(a1-3)]Man(b1-4)GlcNAc(b1-4)GlcNAc", "how_it_was_run": "as §1"}, "[19]": {"target": "Neu5Ac(a2-6)Gal(b1-4)GlcNAc(b1-3)Gal(b1-4)GlcNAc(b1-3)Gal(b1-4)GlcNAc(b1-2)Man(a1-3)[Neu5Ac(a2-6)Gal(b1-4)GlcNAc(b1-3)Gal(b1-4)GlcNAc(b1-3)Gal(b1-4)GlcNAc(b1-2)Man(a1-6)]GalNAc", "how_it_was_run": "as §1"}, "[20]": {"target": "Neu5Ac(a2-6)Gal(b1-4)GlcNAc(b1-3)Gal(b1-4)GlcNAc(b1-3)[Neu5Ac(a2-6)Gal(b1-4)GlcNAc(b1-3)Gal(b1-4)GlcNAc(b1-6)]GalNAc", "how_it_was_run": "as §1"}, "[21]": {"target": "Neu5Ac(a2-6)Gal(b1-4)GlcNAc(b1-6)GalNAc", "how_it_was_run": "as §1"}, "[22]": {"target": "Neu5Ac(a2-8)Neu5Ac", "how_it_was_run": "as §1"}, "[23]": {"target": "Neu5Ac(a2-8)Neu5Ac(a2-8)Neu5Ac(a2-3)[GalNAc(b1-4)]Gal(b1-4)Glc", "how_it_was_run": "as §1"}, "[24]": {"target": "Neu5Gc(a2-3)Gal(b1-3)GlcNAc", "how_it_was_run": "as §1"}, "[25]": {"target": "Neu5Gc(a2-8)Neu5Gc(a2-3)Gal(b1-4)GlcNAc", "how_it_was_run": "as §1"}}, "note": "Many of the other results were omitted from the sample, so the strongest signals are more common in it than they were.", "data": [{"binder": "B1", "values": [{"measurement": "glycan array binding signal (z-score)", "setting": "[1]", "value": 1.26}, {"measurement": "glycan array binding signal (z-score)", "setting": "[2]", "value": -0.64}, {"measurement": "glycan array binding signal (z-score)", "setting": "[3]", "value": 1.59}, {"measurement": "glycan array binding signal (z-score)", "setting": "[4]", "value": -0.548}, {"measurement": "glycan array binding signal (z-score)", "setting": "[5]", "value": 6.49}, {"measurement": "glycan array binding signal (z-score)", "setting": "[6]", "value": 0.069}, {"measurement": "glycan array binding signal (z-score)", "setting": "[7]", "value": 2.83}, {"measurement": "glycan array binding signal (z-score)", "setting": "[8]", "value": -0.516}, {"measurement": "glycan array binding signal (z-score)", "setting": "[9]", "value": 2.93}, {"measurement": "glycan array binding signal (z-score)", "setting": "[10]", "value": -0.64}, {"measurement": "glycan array binding signal (z-score)", "setting": "[11]", "value": -0.68}, {"measurement": "glycan array binding signal (z-score)", "setting": "[12]", "value": 0.22}, {"measurement": "glycan array binding signal (z-score)", "setting": "[13]", "value": -0.338}, {"measurement": "glycan array binding signal (z-score)", "setting": "[14]", "value": 0.036}, {"measurement": "glycan array binding signal (z-score)", "setting": "[15]", "value": 0.036}, {"measurement": "glycan array binding signal (z-score)", "setting": "[16]", "value": -0.522}, {"measurement": "glycan array binding signal (z-score)", "setting": "[17]", "value": 0.561}, {"measurement": "glycan array binding signal (z-score)", "setting": "[18]", "value": 4.06}, {"measurement": "glycan array binding signal (z-score)", "setting": "[19]", "value": 2.39}, {"measurement": "glycan array binding signal (z-score)", "setting": "[20]", "value": 2.75}, {"measurement": "glycan array binding signal (z-score)", "setting": "[21]", "value": -1.06}, {"measurement": "glycan array binding signal (z-score)", "setting": "[22]", "value": -0.378}, {"measurement": "glycan array binding signal (z-score)", "setting": "[23]", "value": -0.936}, {"measurement": "glycan array binding signal (z-score)", "setting": "[24]", "value": -0.456}, {"measurement": "glycan array binding signal (z-score)", "setting": "[25]", "value": -1.19}]}]}
